Measured values: PubChem BioAssay (NCI)
The panel holds about 83,000 compounds, 20% with a hit somewhere; the sample as a whole holds those more often.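 Single-concentration screen, 48 h exposure, 96-well plates. Endpoint: percent growth. Below 10 = active.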 Unmarked numbers belong to inactive results.

System: NCI-H522 lung
Assay: NCI-60 one-dose screen, 48 h (100 = growth as untreated, 0 = no growth, -100 = all killed)
Settings: 10 µM unless noted

How did the growth turn out when `O=C(/C=C/c1ccc2ccccc2c1)Nc1ncc(Cc2ccccc2)s1` was run?
Its growth is 72.8%.

Which growth does the source give for `O=C1c2cc3c(cc2-c2c1c1ccc(F)cc1c(=O)n2CCCN1CCOCC1)OCO3` here?
Its growth is 25.5%.

With `C=C1CC[C@@H](C(=O)OC)Cc2nc(C)ccc21` as the compound, how does the growth read?
Its growth is 86.4%.

With `CCN1CCN(C(=O)[C@]23CCC(C)(C)C[C@@H]2C2=CC[C@@H]4[C@@]5(C)C/C(=C/c6cccnc6)C(=O)C(C)(C)[C@@H]5CC[C@@]4(C)[C@]2(C)CC3)CC1` as the compound, how does the growth read?
Its growth is 28.4%.

With `Nc1c(C(=O)Nc2cccc3ccccc23)sc2nc3c(cc12)CCCC3` as the compound, how does the growth read?
Its growth is 11.7%.

How did the growth turn out when `CC(C)(C)c1cc(-n2c(-c3ccc(Cl)cc3)nc3cc(C(=O)Nc4ccc(Cl)cc4)ccc32)n[nH]1` was run?
Its growth is 56.9%.

With `Fc1ccc(Nc2nnc(-c3ccc(Cl)cc3)o2)cc1` as the compound, how does the growth read?
Its growth is 74%.

For `O=C1/C(=C\c2ccc(Br)o2)SC(=S)N1CCc1ccc(O)cc1`, which growth is on record?
Its growth is 37.8%.

With `CC(=O)c1c(C)[nH]c(-c2nc3ccc(N4CCN(C)CC4)cc3[nH]2)c1-c1ccc2c(c1)OCCO2` as the compound, how does the growth read?
Its growth is 48.7%.

How did the growth turn out when `COc1ccc2[nH]c(-c3ccc(Cl)cc3)cc(=O)c2c1` was run?
Its growth is 86.7%.

Which growth does the source give for `CCC1C(=O)COC1=O` (stereo not drawn) here?
Its growth is 77.7%.

`COc1ccc(O)c(-c2cc(-c3ccc(Cl)cc3)c(C#N)c(=O)[nH]2)c1` was tested. Which growth did it give?
Its growth is 36.8%.

`C=C(C)[C@@H]1CC[C@]2(C)[C@H](CC[C@@H]3[C@H]4[C@H]5OC[C@@]4(CCC5(C)C)CC[C@]32C)[C@@]1(C)CCCN` was tested. Which growth did it give?
The growth was 97.6%.
